This experiment concerns the target T1, CRBN, Q96SW2.
T1 chain: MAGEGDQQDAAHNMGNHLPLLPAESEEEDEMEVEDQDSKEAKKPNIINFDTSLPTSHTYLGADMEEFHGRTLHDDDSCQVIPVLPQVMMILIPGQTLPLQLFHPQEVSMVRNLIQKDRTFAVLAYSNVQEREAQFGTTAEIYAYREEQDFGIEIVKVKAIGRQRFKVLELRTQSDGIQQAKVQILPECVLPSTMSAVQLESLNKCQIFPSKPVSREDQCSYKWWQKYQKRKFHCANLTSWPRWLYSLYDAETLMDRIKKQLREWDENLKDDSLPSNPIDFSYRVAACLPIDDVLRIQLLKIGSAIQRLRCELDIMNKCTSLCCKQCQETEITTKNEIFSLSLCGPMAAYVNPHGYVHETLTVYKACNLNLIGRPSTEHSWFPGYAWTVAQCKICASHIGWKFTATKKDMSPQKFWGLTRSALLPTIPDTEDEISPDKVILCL
Briefly: log2 fold change of degron read counts, EGFP-low vs EGFP+ sorted cells (limma voom), compound-induced degradation; higher = more compound-induced degradation of the degron-EGFP fusion; degrons are variants of IKZF1/3 zinc finger 2; compound dose not given here. The conditions noted are these: Jurkat, 18 h. On the procedure:
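Pooled library of 8380 IKZF3 ZF2 degron mutants (positions 146-167 varied within the IKZF3 130-189 degron; only the varied core is printed, flanks not printed) fused to EGFP with IRES-mCherry, lentivirally expressed in Jurkat cells. mCherry+ cells were treated with one IMiD compound for 18 h (dose not stated) and FACS-sorted into EGFP-low and EGFP+ populations. Degron sequences were counted by NGS, and log2FC (EGFP-low vs EGFP+) was estimated by limma voom over 3 biological replicates.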

Setting [1] is: compound: compound 19 (5-tert-butyl-thalidomide).
[2] abbreviates: compound: compound 22 (5-morpholino-thalidomide).
[3] abbreviates: compound: compound 33 (diphenyl IMiD analogue).

In all, about 8,300 sequences were measured (“log2 fold change of degron read counts, EGFP-low vs EGFP+ sorted cells (limma voom), compound-induced degradation”: median about -1.1, highest 2% from about 3.2 on). This is one part of a sample in which the highest values are shown more often than they occur.
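Note: pooled lentiviral library of zinc finger degron-EGFP fusions in mCherry-positive Jurkat cells, FACS-sorted after compound exposure, with degron abundance counted by next-generation sequencing.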

On to FGCNICGACFTQKGNLLRHIKL [46F_47G_49N_50I_52G_53A_54C_55F_67L_, Q9UKT9], for which the “log2 fold change of degron read counts” value runs as follows: under setting [1], 1.07; under setting [2], 2.09; under setting [3], 1.61; (compound: thalidomide) 0.355.
On to FDCNVCGAMFTQKGNLLRHIKL [46F_47D_49N_50V_52G_53A_54M_55F_67L_, Q9UKT9], for which the “log2 fold change of degron read counts” value under setting [1] is -2.41, the “log2 fold change of degron read counts” value under setting [2] was -2.06, the “log2 fold change of degron read counts” value under setting [3] was -1.24 and the “log2 fold change of degron read counts” value (compound: thalidomide) is -0.963.
Take FECPQCGAKFTQKGNLLRHIKL [46F_47E_49P_50Q_52G_53A_54K_55F_67L_, Q9UKT9]: the “log2 fold change of degron read counts” value is, setting by setting: under setting [1], -1.95; under setting [2], -2.7; under setting [3], -2.13; (compound: thalidomide) 0.127.
FWCDICGALFTQKGNLLRHIKL [46F_47W_49D_50I_52G_53A_54L_55F_67L_, Q9UKT9]: the “log2 fold change of degron read counts” value runs as follows: under setting [1], 2.43; under setting [2], 2.23; under setting [3], 0.921; (compound: thalidomide) -1.11.
FNCPICGAGFTQKGNLLRHIKL [46F_47N_49P_50I_52G_53A_54G_55F_67L_, Q9UKT9]: the “log2 fold change of degron read counts” value by setting is: under setting [1], 2.9; under setting [2], 0.718; under setting [3], 0.577; (compound: thalidomide) 0.35.
LVCEICGFFCTQKGNLLRHIKL [46L_47V_49E_50I_52G_53F_54F_55C_67L_, Q9UKT9]: the “log2 fold change of degron read counts” value is, setting by setting: under setting [1], 0.178; under setting [2], 0.388; under setting [3], 0.876; (compound: thalidomide) 1.42.
The corresponding values for FSCPICGACFTQKGNLLRHIKL [46F_47S_49P_50I_52G_53A_54C_55F_67L_, Q9UKT9] are 2.84, 2.22, 2.64 and 1.47.
With FNCPICGACFTQKGNLLRHIKL [46F_47N_49P_50I_52G_53A_54C_55F_67L_, Q9UKT9], the “log2 fold change of degron read counts” value is 2.34 under setting [1], 1.06 under setting [2], 1.37 under setting [3] and 0.843 (compound: thalidomide).
Regarding FDCPICGACFTQKGNLLRHIKL [46F_47D_49P_50I_52G_53A_54C_55F_67L_, Q9UKT9], the “log2 fold change of degron read counts” value under setting [1] worked out at 1.96, the “log2 fold change of degron read counts” value under setting [2] came out at 0.401, the “log2 fold change of degron read counts” value under setting [3] turned out to be 2.22 and the “log2 fold change of degron read counts” value (compound: thalidomide) worked out at 2.13.
The matching figures for FMCPICGACFTQKGNLLRHIKL [46F_47M_49P_50I_52G_53A_54C_55F_67L_, Q9UKT9]: -0.174, 0.429, 2.49 and 1.41.
Regarding FCCPICGACFTQKGNLLRHIKL [46F_47C_49P_50I_52G_53A_54C_55F_67L_, Q9UKT9], the “log2 fold change of degron read counts” value reads like this: under setting [1], 2.52; under setting [2], 2.23; under setting [3], 2.82; (compound: thalidomide) 2.11.
As to FVCPICGACFTQKGNLLRHIKL [46F_47V_49P_50I_52G_53A_54C_55F_67L_, Q9UKT9], the “log2 fold change of degron read counts” value reads like this: under setting [1], 0.0061; under setting [2], 2.13; under setting [3], 2.08; (compound: thalidomide) 2.38.
Take FQCPICGACFTQKGNLLRHIKL [46F_47Q_49P_50I_52G_53A_54C_55F_67L_, Q9UKT9]: the “log2 fold change of degron read counts” value stood at 0.828 under setting [1], 3.06 under setting [2], 2.53 under setting [3] and 3.77 (compound: thalidomide).
Consider FICPICGACFTQKGNLLRHIKL [46F_47I_49P_50I_52G_53A_54C_55F_67L_, Q9UKT9], for which the “log2 fold change of degron read counts” value under setting [1] is -0.628, the “log2 fold change of degron read counts” value under setting [2] was 2.02, the “log2 fold change of degron read counts” value under setting [3] came to 1.94 and the “log2 fold change of degron read counts” value (compound: thalidomide) is 2.17.
As to FLCPICGACFTQKGNLLRHIKL [46F_47L_49P_50I_52G_53A_54C_55F_67L_, Q9UKT9], the “log2 fold change of degron read counts” value is, setting by setting: under setting [1], 0.664; under setting [2], -0.175; under setting [3], 1.79; (compound: thalidomide) 1.62.
Regarding FYCPICGACFTQKGNLLRHIKL [46F_47Y_49P_50I_52G_53A_54C_55F_67L_, Q9UKT9], the “log2 fold change of degron read counts” value under setting [1] was 3.5, the “log2 fold change of degron read counts” value under setting [2] worked out at 3.63, the “log2 fold change of degron read counts” value under setting [3] turned out to be 2.59 and the “log2 fold change of degron read counts” value (compound: thalidomide) is 1.59.
As for FWCPICGACFTQKGNLLRHIKL [46F_47W_49P_50I_52G_53A_54C_55F_67L_, Q9UKT9], the “log2 fold change of degron read counts” value was determined as 3.58 under setting [1], 3.31 under setting [2], 2.4 under setting [3] and 1.46 (compound: thalidomide).
FACPICGACFTQKGNLLRHIKL [46F_47A_49P_50I_52G_53A_54C_55F_67L_, Q9UKT9]: the “log2 fold change of degron read counts” value was determined as 3.48 under setting [1], 2.09 under setting [2], 1.78 under setting [3] and 1.06 (compound: thalidomide).
The matching figures for FDCDQCGAEFTQKGNLLRHIKL [46F_47D_49D_50Q_52G_53A_54E_55F_67L_, Q9UKT9]: -3.44, -3.7, -3.04 and -3.25.
For the sequence FVCEVCGAFFTQKGNLLRHIKL [46F_47V_49E_50V_52G_53A_54F_55F_67L_, Q9UKT9], the “log2 fold change of degron read counts” value by setting is: under setting [1], -0.979; under setting [2], -0.472; under setting [3], 1.09; (compound: thalidomide) 0.698.
For the sequence FDCPQCGAMFTQKGNLLRHIKL [46F_47D_49P_50Q_52G_53A_54M_55F_67L_, Q9UKT9], the “log2 fold change of degron read counts” value under setting [1] is -2.55, the “log2 fold change of degron read counts” value under setting [2] was -2.86, the “log2 fold change of degron read counts” value under setting [3] is -1.76 and the “log2 fold change of degron read counts” value (compound: thalidomide) is -1.75.
The matching figures for FFCNQCGRSFTQKGNLLRHIKL [46F_47F_49N_50Q_52G_53R_54S_55F_67L_, Q9UKT9]: -2.31, -2.35, -2.54 and -2.53.
The corresponding values for FYCDQCGAEFTQKGNLLRHIKL [46F_47Y_49D_50Q_52G_53A_54E_55F_67L_, Q9UKT9] are -1.15, -2.26, -1.96 and -3.08.
Take FNCPICGHAFTQKGNLLRHIKL [46F_47N_49P_50I_52G_53H_54A_55F_67L_, Q9UKT9]: the “log2 fold change of degron read counts” value reads like this: under setting [1], -1.92; under setting [2], -2.91; under setting [3], -2.41; (compound: thalidomide) -1.74.
FWCPICGAEFTQKGNLLRHIKL [46F_47W_49P_50I_52G_53A_54E_55F_67L_, Q9UKT9]: the “log2 fold change of degron read counts” value runs as follows: under setting [1], 2.47; under setting [2], 2.5; under setting [3], 1.96; (compound: thalidomide) 0.113.
In the case of FDCNQCGHAFTQKGNLLRHIKL [46F_47D_49N_50Q_52G_53H_54A_55F_67L_, Q9UKT9], the “log2 fold change of degron read counts” value under setting [1] is -2.71, the “log2 fold change of degron read counts” value under setting [2] was -2.67, the “log2 fold change of degron read counts” value under setting [3] was -2.47 and the “log2 fold change of degron read counts” value (compound: thalidomide) was -2.94.
As for FKCDICGAEFTQKGNLLRHIKL [46F_47K_49D_50I_52G_53A_54E_55F_67L_, Q9UKT9], the “log2 fold change of degron read counts” value was -3.02 under setting [1], -3.75 under setting [2], -4.07 under setting [3] and -2.58 (compound: thalidomide).
For FKCSVCGHVFTQKGNLLRHIKL [46F_47K_49S_50V_52G_53H_54V_55F_67L_, Q9UKT9], the “log2 fold change of degron read counts” value under setting [1] was -3.06, the “log2 fold change of degron read counts” value under setting [2] is -3.01, the “log2 fold change of degron read counts” value under setting [3] is -3.11 and the “log2 fold change of degron read counts” value (compound: thalidomide) is -3.07.
